# Source: PubChem BioAssay
# Only some compounds are listed: those with a hit (about 4.1% of all), similar ones and a draw of the others.
# rCAG RNA binder – binds r(CAG) RNA repeats | 370,000 compounds, 1.3% hits | r(CAG) RNA repeat, TO-PRO-1 dye displacement fluorescence | inhibition, % at 3 µM;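 active means inhibition above the plate cutoff, the mean of all test compounds on that plate plus 3 SD, cut at about 35% in these data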;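 further: higher means more dye released from RNA so lower well fluorescence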
# UHRF1 MBD2 ctr – blocks human UHRF1 binding to methylated DNA | Q96T88 | UHRF1 binding to methylated oligo, TR-FRET | inhibition, % at 4.4 µM | 370,000 compounds, 0.75% hits | AID 687016; in the data active means inhibition above about 21%;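 further: UHRF1 SRA domain binding a hemimethylated CpG hairpin DNA probe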
# MBD2 inh – inhibitors of human MBD2 binding to methylated oligonucleotide. Q9UBB5. inhibition, % at 4.4 µM. TR-FRET. 370,000 compounds, 0.31% hits; in the data active means inhibition above about 13%
# Target sequence (Q9UBB5 whole entry, looked up): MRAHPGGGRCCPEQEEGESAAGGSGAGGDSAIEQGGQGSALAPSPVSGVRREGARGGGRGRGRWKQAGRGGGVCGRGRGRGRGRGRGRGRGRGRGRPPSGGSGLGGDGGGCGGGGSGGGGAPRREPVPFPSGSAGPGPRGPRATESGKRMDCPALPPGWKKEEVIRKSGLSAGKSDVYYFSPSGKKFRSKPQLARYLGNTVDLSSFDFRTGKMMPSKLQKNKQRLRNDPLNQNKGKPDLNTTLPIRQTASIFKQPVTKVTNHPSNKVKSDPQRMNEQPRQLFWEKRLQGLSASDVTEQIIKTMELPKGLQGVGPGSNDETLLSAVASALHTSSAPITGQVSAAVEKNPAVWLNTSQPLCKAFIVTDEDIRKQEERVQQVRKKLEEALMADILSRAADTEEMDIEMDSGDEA
# PRMT1 inh – blocks human protein arginine methyltransferase 1; 370,000 compounds, 1.3% hits; inhibition, % at 2.79 µM; recombinant PRMT1, activity-based probe fluorescence polarization; Q99873; AID 652257;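 active means inhibition above about 21% made by adding two undisclosed values, limit read from the data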
# LEDGF integ inh – blocks HIV-1 LEDGF/p75-dependent DNA integration; TR-FRET IN-LEDGF/p75 DNA integration, Eu/Cy5; inhibition, % at 3.7 µM; AID 743269; 370,000 compounds, 0.64% hits;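 active means inhibition above the screen-wide mean plus 3 SD, cut at about 13% in these data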;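 further: signal is the Cy5 over europium emission ratio at 671 and 618 nm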
# ABHD5 PLIN5 PPI – inhibitors of human ABHD5-perilipin-5 interaction | Split G. princeps luciferase complementation, luminescence, 4 h | inhibition, % at 4 µM | 360,000 compounds, 0.78% hits | AID 602281;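 active means inhibition above the mean inhibition across every tested compound plus 3 SD, cut at about 22% in these data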
# rCAG binder conf – r(CAG) RNA repeat binding, confirmation | shares compounds with rCAG RNA binder | TO-PRO-1 dye displacement fluorescence | inhibition, % at 3 µM | 4,300 compounds, 70% hits | AID 652065;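 active means inhibition above a per-plate cutoff, the mean inhibition of sample wells plus 3 SD, cut at about 35% in these data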;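 further: loss of TO-PRO-1 fluorescence as compound displaces dye from 1x1 AA loop RNA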
# DNA CAG counter – DNA CAG dye complex inhibition counter-screen. shares compounds with rCAG RNA binder. d(CAG) DNA oligo TO-PRO-1 dye displacement, fluorescence. inhibition, % at 3 µM. 4,300 compounds, 94% hits;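 active means inhibition above its plate's cutoff, the mean test-well inhibition plus 3 SD, cut at about 4.8% in these data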;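 further: hits displace the dye from DNA and so lower well fluorescence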
# A number is an active result; n = inactive; x = no result shown.
SMILES,rCAG RNA binder,UHRF1 MBD2 ctr,MBD2 inh,PRMT1 inh,LEDGF integ inh,ABHD5 PLIN5 PPI,rCAG binder conf,DNA CAG counter
Cc1nc2c(C(=O)NCCC(C)C)c[nH]n2c(=O)c1Cc1ccccc1F,69,n,n,n,n,n,76,42
CCOC(=O)c1cc(C#N)c(SCC(=O)Nc2ccc(C(C)=O)cc2)[nH]c1=O,42.6,n,n,n,n,n,43.6,10.4
COc1cccc(/C=C2/C(=O)NN(c3ccc(F)cc3)C2=O)c1,n,n,n,n,n,n,x,x
CCOc1ccc(-n2c(SCC(=O)Nc3ccc(S(=O)(=O)Nc4nccs4)cc3)nnc2-c2ccncc2)cc1,69,n,n,n,n,x,59,26
COc1cccc2cc(C(=O)C3=C(O)C(=O)N(c4cc(C)on4)C3c3cccs3)oc12 (configuration not stated),44,n,n,n,n,n,62,27
COc1ccc(CCN2C(=O)CC(NCc3ccc4c(c3)OCO4)C2=O)cc1OC (configuration not stated),x,x,x,x,x,n,x,x
COc1ccc(/C=C/S(=O)(=O)NCC(C)C)c(CNC(=O)OC(C)(C)C)c1,n,n,n,n,n,x,x,x
COC(=O)Nc1ccc2c(c1)ncn2C1CCCCC1,n,n,n,n,n,n,x,x
Cc1ccc(-c2csc(NC(=O)c3ccccc3F)c2C(=O)O)cc1,41.7,n,n,n,n,n,n,4.6
COC(=O)c1ccc2nc(-c3cccc(Cl)c3)c(Cc3cccc(F)c3)n2c1,n,n,n,n,n,n,x,x
Cc1ccc(S(=O)(=O)Nc2ccc3cn[nH]c3c2)cc1,47.1,n,n,n,n,n,n,n
O=C(Nc1ccc(S(=O)(=O)Nc2cnc3ccccc3n2)cc1)c1cc(F)c(F)cc1Cl,40,n,n,n,n,n,n,n
Cc1nonc1N1CCN(Cc2cn[nH]c2-c2ccc(F)cc2F)CC1,n,n,n,n,n,n,x,x
O=C(Cn1cc(COc2ccc(Cl)c(Cl)c2)nn1)NS(=O)(=O)c1ccccc1C(F)(F)F,59.5,n,n,n,n,n,63.3,15.7
O=C(Nc1cc(S(=O)(=O)N2CCOCC2)ccc1O)c1ccc(NS(=O)(=O)c2ccc(Cl)s2)cc1,63.8,n,n,n,n,n,42.0,12.2
Cc1c(Br)cc(C(=O)O)c(C)c1C,n,n,n,n,n,n,x,x
CCN(CC)S(=O)(=O)c1ccc(O)c(NC(=O)c2ccc(N3CCOCC3)c([N+](=O)[O-])c2)c1,53,n,n,n,n,n,44,13
CCn1c(C(C#N)/C(=N\S(=O)(=O)c2cccs2)c2ccccc2)nc2ccccc21 (configuration not stated),37,n,n,n,n,n,n,7.8
CC(C)(C)c1ccc(-c2nnc(SCC(=O)Nc3ccc(S(=O)(=O)Nc4nccs4)cc3)n2-c2ccc(Cl)cc2)cc1,61,n,n,n,n,x,62,26
COc1ccccc1NCc1nc2ccccc2n1C,x,n,n,n,n,x,x,x
COc1cc(C=Nn2c(-c3ccc(F)cc3)n[nH]c2=S)ccc1OCc1ccccc1,50,n,n,n,n,x,53,17
O=C(Nc1cccc([N+](=O)[O-])c1)c1ccc2nc(N3C(=O)CCC3=O)sc2c1,n,n,n,n,n,n,x,x
O=C(O)CN1C(=O)/C(=C\c2cc(Br)ccc2OCc2ccc(Cl)cc2)SC1=S,88,n,n,n,n,n,94,74
O=C(N[C@@H]1C[C@@H]2O[C@@H](CO)CC[C@@H]2O[C@@H]1CCc1ccc(-c2cccnc2)cc1)c1cccc(F)c1,n,n,n,n,n,x,x,x
CCn1c(Cc2cccs2)nnc1SCC(=O)Nc1ccccc1-c1ccccc1,n,n,n,n,n,x,x,x
SMILES,rCAG RNA binder,UHRF1 MBD2 ctr,MBD2 inh,PRMT1 inh,LEDGF integ inh,ABHD5 PLIN5 PPI,rCAG binder conf,DNA CAG counter
O=C(O)c1ccccc1NS(=O)(=O)c1ccc(NNC(=S)Nc2ccc(OC(F)F)cc2)c([N+](=O)[O-])c1,101.0,n,n,23.2,n,n,95.2,80.3
COc1cc(/C=C(\C#N)C(=O)NC2CCCCC2)ccc1OCc1ccc(C(=O)O)cc1,40,n,n,n,n,n,38,9.2
Cc1ccc(-n2cccc2/C=C2/C(=N)N3C(=NC2=O)SN=C3S(C)(=O)=O)cc1Cl,89.2,n,n,n,n,n,91.6,72.9
O=C(OCN1C(=O)c2ccccc2C1=O)C1CCCCC1,n,n,n,n,n,n,x,x
CCc1cccc(CC)c1NC(=O)c1cccc(NC(=O)c2ccccc2)c1,n,n,n,n,n,n,x,x
CCc1ccc(C(=O)NC(=S)Nc2ccc(N3CCOCC3)cc2)cc1,n,n,n,n,n,n,x,x
Cc1nc2c(C(=O)NCCc3ccccc3)c[nH]n2c(=O)c1Cl,64,n,n,n,n,n,54,13
COc1ccc(NC(=O)Cc2ccc(Cl)c(Cl)c2)cn1,n,n,n,n,n,n,x,x
O=C(Nc1nc(-c2ccccc2)cs1)c1ccccc1NS(=O)(=O)c1ccc(F)cc1,89,n,n,n,n,n,89,70
Cc1cc(Cl)ccc1OC(C)C(=O)Nc1ccc(S(=O)(=O)Nc2cnc3ccccc3n2)cc1 (configuration not stated),80,n,n,n,n,n,90,57
O=C(NCc1ccco1)OC1CCC12CCC(c1ccccc1)CC2 (configuration not stated),x,n,n,n,n,x,x,x
CCOC(=O)C1CCN(C2=C(NS(=O)(=O)c3ccc(Cl)cc3)C(=O)c3ccccc3C2=O)CC1,n,n,n,n,n,n,x,x
O=C(CCN1C(=O)/C(=C/c2cccs2)SC1=S)Nc1ccc(C(=O)O)c(O)c1,93,n,n,n,n,n,80,50
